Compound activity from PubChem.
USP17 inh: inhibitors of human USP17 deubiquitinase. Ubiquitin carboxyl-terminal hydrolase 17-like protein 5 (Homo sapiens), A8MUK1. purified USP17, Ub-rhodamine cleavage fluorescence, 3 h. inhibition, % at 50 µM. 47,000 tested, 6.5% active. AID 1645855, 2021
USP30 inh: inhibitors of human USP30 deubiquitinase. AID 1645860, 2021. purified USP30, Ub-rhodamine cleavage fluorescence. Ubiquitin carboxyl-terminal hydrolase 30 (Homo sapiens), Q70CQ3. inhibition, % at 25 µM. 47,000 tested, 5.3% active
USP28 inh: inhibitors of human USP28 deubiquitinase | Ubiquitin carboxyl-terminal hydrolase 28 (Homo sapiens), Q96RU2 | AID 1645857, 2021 | purified USP28, Ub-rhodamine cleavage fluorescence, 30 min | 47,000 tested, 3% active | inhibition, % at 25 µM
Target sequence (Q96RU2 whole entry, looked up): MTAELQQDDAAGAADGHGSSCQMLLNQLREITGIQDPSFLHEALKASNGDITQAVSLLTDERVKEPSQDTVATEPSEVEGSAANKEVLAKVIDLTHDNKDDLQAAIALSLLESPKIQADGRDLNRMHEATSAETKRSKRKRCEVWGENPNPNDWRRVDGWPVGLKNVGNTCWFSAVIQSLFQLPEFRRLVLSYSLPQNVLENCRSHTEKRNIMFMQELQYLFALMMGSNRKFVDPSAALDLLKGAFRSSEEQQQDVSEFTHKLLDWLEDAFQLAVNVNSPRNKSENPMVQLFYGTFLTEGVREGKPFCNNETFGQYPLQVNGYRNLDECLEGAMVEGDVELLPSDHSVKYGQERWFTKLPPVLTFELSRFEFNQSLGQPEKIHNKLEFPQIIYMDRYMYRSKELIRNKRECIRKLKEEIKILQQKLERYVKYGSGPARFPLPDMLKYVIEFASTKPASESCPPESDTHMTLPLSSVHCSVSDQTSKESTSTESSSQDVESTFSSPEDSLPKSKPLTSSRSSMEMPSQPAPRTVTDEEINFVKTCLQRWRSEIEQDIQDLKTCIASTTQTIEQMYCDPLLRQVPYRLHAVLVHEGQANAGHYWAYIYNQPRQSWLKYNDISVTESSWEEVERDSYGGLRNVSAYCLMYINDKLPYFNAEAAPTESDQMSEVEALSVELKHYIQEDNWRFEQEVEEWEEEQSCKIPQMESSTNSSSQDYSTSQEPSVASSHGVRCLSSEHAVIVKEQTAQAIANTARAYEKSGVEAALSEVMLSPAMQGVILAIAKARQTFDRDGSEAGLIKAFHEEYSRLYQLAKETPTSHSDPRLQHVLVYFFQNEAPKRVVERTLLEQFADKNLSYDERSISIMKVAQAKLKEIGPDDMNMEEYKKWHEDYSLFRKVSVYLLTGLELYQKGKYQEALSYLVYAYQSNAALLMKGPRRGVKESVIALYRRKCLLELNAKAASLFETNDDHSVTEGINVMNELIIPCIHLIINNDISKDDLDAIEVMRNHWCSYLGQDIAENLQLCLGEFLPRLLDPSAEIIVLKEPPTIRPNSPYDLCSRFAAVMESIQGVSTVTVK
* = called active by the depositor; i = inactive; . = no result given. An excerpt weighted towards active compounds, which were near 11% of everything screened. No stated cut-off is given here; in the data, active means inhibition above about 30%; inactive means the rest.

SMILES	USP17 inh	USP30 inh	USP28 inh
O=C(CCc1c[nH]c2ccccc12)Nc1cc(S(=O)(=O)N2CCCCC2)ccc1Cl	-11	-58	14
CCOC(=O)C(Cc1ccccc1)NC(=O)Cn1nnc(-c2ccccc2)n1 (centres undefined)	27	35*	15
CC(=O)c1cccc(NC(=O)c2ccc3[nH]c4c(c3c2)CC(C)CC4)c1 (centres undefined)	54*	-6	16
Cc1cc(=O)n(CC(=O)N2CCCc3ccccc32)c(N2CCOCC2)n1	0	-14	-2
COc1ccc(-c2cc(C)no2)cc1S(=O)(=O)NCc1ccc(F)cc1	-2	-2	-4
O=C(CN1C(=O)CC(c2ccc(F)cc2)=Nc2ccccc21)Nc1ccccc1	38*	21	27
COc1ccccc1C(=O)N1CCC[C@@H](Cn2nnc3c(=O)[nH]c(C)nc32)C1	9	18	12
COc1cccc(-c2cncc(C3CCCNC3)n2)c1 (centres undefined)	0	3	1
COc1ncccc1C(=O)N1CCC[C@]2(C)NC(=O)CCC[C@H]12	-1	0	-9
Cc1noc(C)c1CCC(=O)N1CCC(c2c[nH]c3ccccc23)(c2c[nH]c3ccccc23)CC1	4	-45	-19
COc1ccc(Cl)cc1NC(=O)c1ccc(S(=O)(=O)N2CCCCC2)cc1	-14	-2	-1
CCn1ncc(-c2ccnc3cc(C(=O)N4CCN(Cc5ccc(F)cc5)CC4)nn23)c1C	28	-132	2
CC(=O)Nc1ccc(C(=O)NCc2ccccc2F)c(N2CCOCC2)c1	13	-93	14
CCOC(=O)CCn1c(=O)c2c(nc3oc(C(C)(C)C)cn32)n(C)c1=O	15	32*	12
Fc1ccc(Nc2ncnc3c(-c4ccccc4)noc23)cc1	44*	46*	6
O=c1c2cccnc2n(Cc2ccccc2F)c(=O)n1CCc1ccccc1	-1	-2	19
Cc1n[nH]c(C)c1CC(=O)N1C[C@@H](c2cccc(F)c2)[C@@H]2NC(=O)CCCC[C@H]21	16	28	8
COc1ccc(S(=O)(=O)N2CCC(C(=O)Nc3nc4c(F)cccc4s3)CC2)cc1	0	-27	9
Cc1ccccc1CNC(=O)c1cnc2sc3c(n2c1=O)CCC3	.	-59	-13
Cc1cc(N2CCC(C)CC2)nc2ccc(NC(=O)C3CC3)cc12	-14	-5	21
Cc1ccc(OCc2nc3ccccc3n2CC(=O)Nc2ccc(C(F)(F)F)cc2)cc1	18	38*	-2
CCn1c(=O)c(N2CCC(C(=O)NCCCN3CCCCC3C)CC2)nc2cccnc21 (centres undefined)	4	7	5
CC(C)C(=O)N1c2ncnn2C(c2ccccc2)CC1c1ccccc1 (centres undefined)	1	15	0
CC1(C)Cc2nc3sc(C(=O)NCCO)c(N)c3cc2CS1	4	8	-113
CCc1cc(C(=O)c2ccc(OC)cc2)c(NC(=O)CSc2nnc(-c3cccs3)n2C)s1	61*	.	.
SMILES	USP17 inh	USP30 inh	USP28 inh
O=C(Cc1cccc2ccccc12)Nc1nc2ccc(Br)cc2s1	-21	-5	11
CN(C)CCNC(=O)c1ccn(-c2ccc3ccc(-c4ccccc4)cn23)n1	-116	i	-147
O=C1COc2ccccc2C(=O)N1Cc1ccccc1F	10	13	22
CCOc1ccccc1NC(=O)Cn1ccn2nc(-c3ccc(OC)cc3)cc2c1=O	50*	43*	6
COc1ccc(C)cc1NC(=O)C(=O)CC(=O)c1ccccc1OC	6	-45	-2
CC(C)(C)c1ccc(C(=O)NCc2cccnc2)s1	.	-8	-8
COc1ccccc1CNC(=O)[C@@H]1C[C@]2(C)N[C@@]1(C)C(C)(C)OC2=O	3	-1	-13
Cc1cc(CNC(=O)c2nnn(-c3cccc4c3CCN(C)C4)c2C)on1	-52	-55	-12
c1ccc2c(-c3nc(C4CC4)no3)nnc(NC3CCCC3)c2c1	13	39*	36*
Cc1ccc(CN[C@H]2CS(=O)(=O)C[C@@H]2S(=O)(=O)c2ccccc2)cc1	2	9	1
CN(C1CCCCC1)S(=O)(=O)N1CCCC(C(=O)NCc2cccc(Cl)c2)C1 (centres undefined)	25	42*	25
COc1c(O)c(O)c2c(=O)cc(-c3ccc(O)cc3)oc2c1OC	67*	13	40*
COc1ccc(Nc2nc(N3CCCC3)nc3c2cnn3C)cc1	49*	39*	2
CCOC(=O)c1ccc2[nH]cc(C(C)=O)c(=O)c2c1	-13	.	.
COc1ccc(C(NS(=O)(=O)c2ccc(S(=O)(=O)N3CCOCC3)cc2)c2ccccc2)cc1 (centres undefined)	9	36*	12
Cc1ccc(C)c(NC(=O)CCC(=O)OCC(=O)c2ccc(Cl)cc2)c1	6	19	3
O=C(Nc1oc2ccccc2c(=O)c1-c1ccc2c(c1)OCO2)C1CCCCC1	83*	26	5
Cc1ccc(NC(=O)CCc2nc3c(C)nn(-c4ccccc4)c3n(C)c2=O)cc1F	3	1	-2
c1nc(NCCCN2CCOCC2)c2sc3nc(N4CCOCC4)c4c(c3c2n1)CCC4	-1	1	2
Cc1ccc2nc(NC(=O)C3CCCN3S(=O)(=O)c3ccc4c(c3)OCCO4)sc2c1 (centres undefined)	7	0	53*
COc1ccccc1N1CCN(C(=O)CSc2cc(=O)n(C)c3ccccc23)CC1	16	32*	14
O=C(COC(=O)c1ccccc1Nc1ccccc1)Nc1ccc2ccccc2c1	0	-7	-6
O=C(CCCCCn1c(=O)c2sccc2n(CC(=O)c2ccc(F)cc2)c1=O)NCc1ccccc1Cl	19	39*	16
Cc1cccc(-n2nnc(-c3nc(-c4ccccc4F)no3)c2N)c1C	14	-6	-1
COc1ccc(NC(=O)CSc2nccn(-c3ccc(F)c(F)c3)c2=O)cc1Cl	5	-87	6
SMILES	USP17 inh	USP30 inh	USP28 inh
CCOC(=O)Cc1c(C)nc2c(-c3ccccc3)c(C)nn2c1C	-1	-18	-1
Clc1cccc(-c2nnc(CN3CCN(c4ccccc4)CC3)o2)c1	-6	-5	0
Cc1ccc(S(=O)(=O)N(C)C)cc1NC(=O)Cc1ccc(Cl)c(Cl)c1	14	25	93*
NC(=O)c1nc(-c2cccc(F)c2)nc2c1[nH]c(=O)n2C1CCCCC1	51*	-16	-13
CCn1cc(Cl)c(C(=O)N2CCn3c(nnc3C(C)C)C2)n1	6	2	0
COc1cc(-c2oc3cc(OC)c(OC)c(O)c3c(=O)c2OC)ccc1O	1	-28	-8
O=C(Cn1cncn1)N1CCCC1c1noc(C2CC2)n1 (centres undefined)	0	-18	-5
Cc1cc(C)c2nc(Nc3ncc4c(n3)CCCC4=O)nc(C)c2c1	9	2	7
